Experimental data as given in PubChem BioAssay (Tox21).
Records with an inconclusive call do not appear. Active and inactive are the calls of the source. Unless noted, calls come from the whole dose curve; as a rule, active = well fitted curve in the direction sought with a large enough effect in the repeat runs; inconclusive = weak or mixed curves; inactive = no such curve, though single readings can be large; an effect the other way counts as inactive or inconclusive.

What was measured:
[1] = qHTS assay to identify small molecule agonists of the peroxisome proliferator-activated receptor delta (PPARd) signaling pathway - cell viability counter screen (AID 743211); note: nearly all actives have a fitted effect of over 55% in size
Procedure, shortened: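 Tox21 library compounds, delivered in DMSO, were incubated 17 h with PPARd-bla HEK293H cells; cytotoxicity was taken from CellTiter-Glo luminescence read 30 min after reagent addition.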

[2] = qHTS assay to identify small molecule agonists of the farnesoid-X-receptor (FXR) signaling pathway - cell viability counter screen (AID 743218); note: nearly all actives have a fitted effect of over 45% in size
Procedure, shortened: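 HEK 293T FXR-bla cells; 5 h pre-incubation, 16 h compound exposure at 37 C; LiveBLAzer substrate 2 h RT, then CellTiter-Glo 30 min RT, luminescence.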

[3] = qHTS assay to identify small molecule antagonists of the farnesoid-X-receptor (FXR) signaling pathway - cell viability counter screen (AID 743221; active = well fitted cell-killing curve with a large enough effect in the repeat runs, not every such curve was filed as active; note: nearly all actives have a fitted effect of over 50% in size)
Procedure, shortened: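 Cytotoxicity is taken from ATP luminescence (CellTiter-Glo, 30 min, room temperature) in FXR-bla HEK 293T cells previously incubated 16 h at 37 C with compound and chenodeoxycholic acid at 50 uM final.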

[4] = target: Vitamin D3 receptor (Homo sapiens) (UniProt P11473); test: qHTS assay to identify small molecule antagonists of the vitamin D receptor (VDR) signaling pathway (AID 743223; active = well fitted inhibition curve with a large enough effect in the signal ratio in the repeat runs, not every such curve was filed as active; the % refers to the signal ratio)
Chain of Vitamin D3 receptor (Homo sapiens) (P11473 whole entry, looked up): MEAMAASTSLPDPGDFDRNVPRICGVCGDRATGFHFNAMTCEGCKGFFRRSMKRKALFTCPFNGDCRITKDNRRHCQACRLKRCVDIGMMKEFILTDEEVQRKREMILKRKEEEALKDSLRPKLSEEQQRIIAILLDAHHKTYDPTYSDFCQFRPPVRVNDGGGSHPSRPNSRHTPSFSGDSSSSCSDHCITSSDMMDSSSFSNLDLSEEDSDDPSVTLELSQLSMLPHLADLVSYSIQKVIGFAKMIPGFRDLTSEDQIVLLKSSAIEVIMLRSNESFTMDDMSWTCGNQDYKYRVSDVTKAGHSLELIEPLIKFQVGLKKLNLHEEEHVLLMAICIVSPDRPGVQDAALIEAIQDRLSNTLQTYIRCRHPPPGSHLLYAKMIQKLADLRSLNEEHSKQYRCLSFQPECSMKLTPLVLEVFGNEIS
Procedure, shortened: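 Quantitative HTS in VDR-bla reporter cells stimulated with 1alpha,25-dihydroxyvitamin D3, 3 nM final. Compound exposure 16 h, 37C, 5% CO2. Read-out: beta-lactamase FRET substrate fluorescence, 2 h RT.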

[5] = qHTS assay to identify small molecule antagonists of the peroxisome proliferator-activated receptor delta (PPARd) signaling pathway - cell viability counter screen (AID 743213); note: nearly all actives have a fitted effect of over 50% in size
Procedure, shortened: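 Agonist-stimulated (L165041, 300 nM final) HEK293H PPARd UAS-bla cells are exposed to compounds for 17 h at 37 C, and ATP-based luminescence (CellTiter-Glo) from the same wells reports cytotoxicity.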

[6] = target: Bile acid receptor (Homo sapiens) (UniProt Q96RI1); test: qHTS assay to identify small molecule antagonists of the farnesoid-X-receptor (FXR) signaling pathway (AID 743217; active = well fitted inhibition curve with a large enough effect in the signal ratio in the repeat runs, not every such curve was filed as active; the % refers to the signal ratio)
Chain of Bile acid receptor (Homo sapiens) (Q96RI1 whole entry, looked up): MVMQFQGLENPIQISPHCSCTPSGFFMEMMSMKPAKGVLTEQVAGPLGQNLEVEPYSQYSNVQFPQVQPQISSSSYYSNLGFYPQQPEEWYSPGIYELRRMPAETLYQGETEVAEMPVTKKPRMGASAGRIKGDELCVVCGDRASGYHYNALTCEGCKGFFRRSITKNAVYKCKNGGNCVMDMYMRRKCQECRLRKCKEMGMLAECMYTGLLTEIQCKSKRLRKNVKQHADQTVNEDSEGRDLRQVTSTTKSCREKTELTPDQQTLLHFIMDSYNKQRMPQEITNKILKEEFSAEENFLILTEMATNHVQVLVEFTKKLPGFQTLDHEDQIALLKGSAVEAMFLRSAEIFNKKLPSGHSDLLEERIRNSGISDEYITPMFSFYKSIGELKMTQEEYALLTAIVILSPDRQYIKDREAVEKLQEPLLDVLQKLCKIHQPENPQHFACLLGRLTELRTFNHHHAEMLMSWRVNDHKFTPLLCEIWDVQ
Procedure, shortened: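 HEK 293T FXR-UAS-bla, 5000 cells/well; compound + CDCA 50 uM final; 16 h, 37 °C; B/G FRET substrate 2 h RT; fluorescence.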

[7] = target: Bile acid receptor (Homo sapiens) (UniProt Q96RI1); test: qHTS assay to identify small molecule agonists of the farnesoid-X-receptor (FXR) signaling pathway (AID 743220; active = well fitted activation curve with a large enough effect in the signal ratio in the repeat runs, not every such curve was filed as active; the % refers to the signal ratio)
Procedure, shortened: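 Beta-lactamase reporter under UAS control in GeneBLAzer FXR HEK 293T cells (5000/well) measured with LiveBLAzer FRET substrate after 2 h at room temperature. Compound exposure lasted 16 h at 37C.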

[8] = target: Vitamin D3 receptor (Homo sapiens) (UniProt P11473); test: qHTS assay to identify small molecule agonists of the vitamin D receptor (VDR) signaling pathway (AID 743222; calls by dose curve)
Procedure, shortened: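 VDR-bla cells, 2,000/well; 4 h preincubation 37C; cpd (DMSO) 16 h; LiveBLAzer B/G substrate 2 h RT; fluorescence intensity read.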

[9] = target: Peroxisome proliferator-activated receptor delta (Homo sapiens) (UniProt Q03181); test: qHTS assay to identify small molecule agonists of the peroxisome proliferator-activated receptor delta (PPARd) signaling pathway (AID 743212; calls by dose curve)
Chain of Peroxisome proliferator-activated receptor delta (Homo sapiens) (Q03181 whole entry, looked up): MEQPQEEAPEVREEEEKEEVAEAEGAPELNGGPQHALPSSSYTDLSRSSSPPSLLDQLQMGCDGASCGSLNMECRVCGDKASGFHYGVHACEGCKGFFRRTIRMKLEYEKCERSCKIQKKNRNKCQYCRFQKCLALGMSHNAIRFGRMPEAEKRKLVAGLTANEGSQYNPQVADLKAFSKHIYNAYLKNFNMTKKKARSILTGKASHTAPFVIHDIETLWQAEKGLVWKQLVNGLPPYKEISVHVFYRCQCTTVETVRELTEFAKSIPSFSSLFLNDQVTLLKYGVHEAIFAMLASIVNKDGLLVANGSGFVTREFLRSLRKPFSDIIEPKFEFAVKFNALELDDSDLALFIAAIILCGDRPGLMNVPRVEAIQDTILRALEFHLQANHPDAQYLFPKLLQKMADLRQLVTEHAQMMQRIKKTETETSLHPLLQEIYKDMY
Procedure, shortened: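 GeneBLAzer UAS-bla HEK293H cells carrying a PPARδ construct were exposed to compounds at 37 °C. Beta-lactamase activity was read by FRET fluorescence after 2 h at room temperature with LiveBLAzer B/G substrate.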

[10] = target: Peroxisome proliferator-activated receptor delta (Homo sapiens) (UniProt Q03181); test: qHTS assay to identify small molecule antagonists of the peroxisome proliferator-activated receptor delta (PPARd) signaling pathway (AID 743215; active = well fitted inhibition curve with a large enough effect in the signal ratio in the repeat runs, not every such curve was filed as active; the % refers to the signal ratio; note: series mostly up to about 62 µM)
Procedure, shortened: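 Read-out is beta-lactamase FRET fluorescence, measured 2 h after substrate addition at room temperature. Beforehand, UAS-bla HEK293H cells carrying the PPARd reporter were exposed to compounds with L165041 at 300 nM final for 17 h at 37 C.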

Measured: Potency

C[C@]12C=CC(=O)C=C1CC[C@@H]1[C@@H]2CC[C@@]2(C)[C@H]1CC[C@]2(C)O
inactive: [1] | [2] | [3] | [4]

CCC(C)C(C)(COC(N)=O)COC(N)=O (stereo unspecified)
inactive: [1] | [5] | [2] | [3]

CCCN1CCC[C@@H]2Cc3[nH]ncc3C[C@H]21
inactive: [1] | [6] | [2] | [7] | [3]

CC(C)(C1CCC(O)CC1)C1CCC(O)CC1 (stereo unspecified)
inactive: [1] | [5] | [2] | [3] | [8] | [4]

Nc1c(Cl)c(F)nc(OCC(=O)O)c1Cl
inactive: [1] | [5] | [3] | [4]

Cn1c(N)nc2c3cccnc3ccc21
not listed: [1] | [4]
inactive: all other assays above

CC[C@@H](CO)NC(=O)[C@@H]1C=C2c3cccc4c3c(cn4C)C[C@H]2N(C)C1
not listed: [1] | [8]
inactive: all other assays above

CC(C)[N+](C)(CCC(C(N)=O)(c1ccccc1)c1ccccc1)C(C)C
inactive: [1] | [5] | [3]

CON(C)C(=O)Nc1ccc(Br)c(Cl)c1
inactive: [1] | [2] | [3] | [8]

O=CCCl
inactive: [1] | [5] | [2] | [3] | [4]

CCCCCCC1CCOC1=O (stereo unspecified)
inactive: [1] | [5] | [2] | [3] | [8]

O=C(O)C(Cl)Br (stereo unspecified)
not listed: [1] | [4]
inactive: all other assays above

CCNc1nc(NCC)nc(SC)n1
inactive: [1] | [2] | [3] | [8] | [4]

O=[N+]([O-])c1cccc(CCl)c1
inactive: [1] | [5] | [2] | [3] | [4]

O=C(NC(O)C(Cl)(Cl)Cl)NC(O)C(Cl)(Cl)Cl (stereo unspecified)
inactive: [1] | [5] | [2] | [3] | [8] | [4]

CC[C@H](O)C(C[C@H](C)N(C)C)(c1ccccc1)c1ccccc1
not listed: [1] | [3]
inactive: all other assays above

Cc1ccc(-c2nc3ccc(C)cn3c2CC(=O)N(C)C)cc1
inactive: [1] | [5] | [3] | [4]

S=C=S
inactive: [1] | [5] | [2] | [3] | [4]

CCCOC(=O)Cc1ccc(OCC(=O)N(CC)CC)c(OC)c1
inactive: [1] | [6] | [2] | [7] | [3]

NC(=O)OCCCc1ccccc1
inactive: [1] | [5] | [2] | [3]

CNC(=O)Oc1ccccc1C(C)C
inactive: [1] | [5] | [2] | [3] | [8]

N[C@@H](Cc1ccc(Oc2cc(I)c(O)c(I)c2)c(I)c1)C(=O)O
not listed: [1] | [4] | [8]
inactive: all other assays above

N#CC(Br)(Br)C(N)=O
inactive: [1] | [5] | [3] | [8]

CCNP(=S)(OC)O/C(C)=C/C(=O)OC(C)C (stereo unspecified)
inactive: [1] | [5] | [2] | [3] | [8] | [4]

CCCC(C)C1(CC)C(=O)N=C(S)NC1=O (stereo unspecified)
inactive: [1] | [5] | [2] | [3] | [8] | [4]

Cn1c(CCCC(=O)O)nc2cc(N(CCCl)CCCl)ccc21
not listed: [1] | [4] | [8]
inactive: all other assays above
